Vaccinia mCherry: qHTS for Stage-Specific Inhibitors of Vaccinia Orthopoxvirus: mCherry Reporter Primary qHTS; Vaccinia virus mCherry reporter infection, fluorescence; Potency, µM (top dose mostly 36.5 µM), for inactives: at the highest dose activity change, negative = inhibition, hits mostly inhibitors; 310,000 tested, 0.63% active; calls by dose curve; tested in A549 cells; also: nearly all actives have a fitted effect of over 35% in size
VACV Venus inh: qHTS for Stage-Specific Inhibitors of Vaccinia Orthopoxvirus: Venus Reporter Primary qHTS; Potency, µM (top dose mostly 36.5 µM), for inactives: top-dose activity change, negative = inhibition, most hits filed as inhibitors; Vaccinia virus Venus reporter expression, fluorescence; AID 720580, 2013; 330,000 tested, 0.46% active; calls by dose curve; tested in A549 cells; also: nearly all actives have a fitted effect of over 30% in size
HCV inhibitor: qHTS Assay for Inhibitors of Hepatitis C Virus (HCV); Huh7.5.1 HCVcc-Cre infection, luciferase reporter, 44 h; Potency, µM (doses to about 41.8 µM), without a hit: at the highest dose activity change, negative = inhibition, usual class: inhibitors; 340,000 tested, 3.4% active; AID 651820, 2012; active = well fitted inhibition curve with a large enough effect; inconclusive = small, poorly fitted or top-dose-only effect, or another doubt; inactive = no such curve, though single readings can be large or run the other way
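1,000 cells/well; 4 h culture; + compound; + HCVcc-Cre (~0.5 moi); 44 h; luciferase substrate, RT 15 min; read 15 sec.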
* = called active by the depositor; i = inactive; ? = inconclusive; . = no result shown; [ ] = another dose, or the depositor's remark. The list is not random: actives were taken first. Their share in the collection is about 3.3%. % is scaled to controls: 0 for no effect and ±100 for the full control effect; potency is read from the fitted curve at half-maximal effect.

SMILES	Vaccinia mCherry	VACV Venus inh	HCV inhibitor
Cc1ccc(-n2cnc3scc(-c4cccs4)c3c2=O)cc1	-14%	-23%	11µM*
C[C@H](CO)N1C[C@H](C)[C@@H](CN(C)C(=O)Nc2ccc(C(F)(F)F)cc2)Oc2ccc(NS(=O)(=O)c3ccc(F)cc3)cc2C1=O	-2%	-16%	-22%
CCN(CC)CCCn1c(=S)[nH]c2cc(Cl)ccc2c1=O	.	.	7.1µM*
CCOc1ccccc1CNC(=O)C(C)n1nc(C)c2c(C)n(-c3ccccc3)nc2c1=O (stereo not drawn)	-9%	-13%	6.3µM*
CCC(C)Sc1ccc(-c2nc3cnccn3c2NC2CCCCC2)cc1 (stereo not drawn)	-32%	?	?
COC(=O)c1cc(Nc2cc(C)c3ccc(O)cc3n2)cc(C(=O)OC)c1	-12%	-18%	-14%
COc1ccc(-c2cc(C(F)(F)F)nc(NCc3ccc(Cl)cc3)n2)cc1	-16%	-1%	.
Cc1ccccc1S(=O)(=O)Cc1ccc(C(=O)NCc2ccccc2Cl)o1	4%	0%	.
COc1ccccc1NC(=S)NCCC(c1ccccc1)c1ccccc1	-7%	-13%	10µM*
Cc1nc([N+](=O)[O-])cn1CC(O)c1ccc2c(c1)OCO2 (stereo not drawn)	-13%	-10%	.
CC1(C)OC(=O)C2(Cc3ccc(Cl)cc3N3CCCC32)C(=O)O1 (stereo not drawn)	26%	11%	.
CCCCCC[N+](C)(C)CC/C=C1/c2ccccc2Sc2ccc(Cl)cc21	.	.	-9%
O=C(c1ccc(NS(=O)(=O)c2cccs2)cc1)N1CCCCC1	-27%	-22%	2.8µM*
COc1ccc(-c2sc(NC(=O)c3ccc(C)cc3)nc2-c2ccc([N+](=O)[O-])cc2)cc1	-8%	-5%	0%
O=C1N/C(=C/c2cccn2-c2ccccc2)C(=O)N1Cc1ccccc1F	-14%	-8%	10%
CCN1CCN(c2ccc(S(=O)(=O)N3CCOCC3)cc2NC(=O)c2cccc([N+](=O)[O-])c2)CC1	?	-2%	?
Cc1ccc(NC(=O)COc2ccccc2C(=O)Nc2ccccc2)cc1	i	-26%	.
N#CCCn1cc(CNCc2cccnc2)c(-c2ccccc2)n1	-8%	-7%	.
C[C@H](CO)N1C[C@H](C)[C@@H](CN(C)C(=O)Nc2ccc(C(F)(F)F)cc2)Oc2c(NS(=O)(=O)c3cn(C)cn3)cccc2C1=O	-17%	-10%	2.8µM*
Cc1ccc(-c2cc(C(F)F)nc(N3CCOCC3)n2)cc1	-5%	?	5.6µM*
CC12CCC(=O)N1C(C(=O)Nc1cc(C(F)(F)F)ccc1N1CCOCC1)CS2 (stereo not drawn)	-12%	-5%	8.9µM*
CC(C)c1cccc(-c2ccc3c(c2)S(=O)(=O)c2cccc(C(=O)NCc4ccccc4)c2C3=O)c1	-15%	?	7%
Cc1sc(NC(=O)c2cc(-c3ccc(Cl)cc3)nc3ccccc23)c(C(N)=O)c1C	.	-20%	?
COC(=O)C1=C(C)N(CC(C)C)C(=O)/C1=C\c1cccs1	-14%[1.46 µM]	-15%	16µM*
C=CCc1ccc(OCCCCNC2CCCC2)c(OC)c1	i	-20%	10µM*
SMILES	Vaccinia mCherry	VACV Venus inh	HCV inhibitor
O=C(c1ccccc1)c1sc(N2CCOCC2)nc1-c1ccccc1	i	-8%	-19%
CCn1cc(CN2CCC(n3nccc3NC(=O)c3ccccc3C)CC2)cn1	i	-3%	.
Cc1ccc(-n2ncc3c(SCc4cccc(C)c4)ncnc32)cc1	i	-7%	-13%
COc1cc(OC)cc(C(=O)Nc2cc(NC(=O)c3ccco3)ccc2OC)c1	?	?	10µM*
Cn1c(=O)cc(SCC(=O)NCc2ccc(F)cc2)c2cc(Cl)ccc21	-5%	-25%	.
COC(=O)[C@@H]1CCCN1Cc1ccc2c(c1)CN(Cc1coc3ccccc3c1=O)CCO2	-4%	14%	.
O=C(CCC1N=C2c3ccccc3N=C(SCc3ccc(F)cc3)N2C1=O)N1CCN(c2ccccc2)CC1 (stereo not drawn)	-13%	-10%	.
c1ccc(N2CCN(Cc3ccnc4ccccc34)CC2)cc1	.	.	28µM*
CN(CC(=O)Nc1ccc([N+](=O)[O-])cc1Br)Cc1c(F)cccc1Cl	-11%[7.34 µM]	-2%[7.34 µM]	14µM*
CCCCCNC(=O)c1ccc2c(=O)n(CCOC)c(=O)[nH]c2c1	-14%	-12%	-3%
COC(=O)c1oc2ccc(Br)cc2c1NC(=O)CCN1CCOCC1	.	.	2%
Cc1ccc2c(Cl)cc(Cl)c(OCC(=O)Nc3cc(S(=O)(=O)N(C)C)ccc3C)c2n1	-19%	-28%	2.5µM*
N#Cc1cc2nc(O)c(O)nc2cc1[N+](=O)[O-]	-15%	-11%	2%
Cc1nn(S(=O)(=O)c2ccc(C(C)(C)C)cc2)c(C)c1S(=O)(=O)N1CCCCCC1	-6%	-5%	.
CCOc1ccc(-n2nc3c(SCCN4CCCC4)nnc(C)c3c2C)cc1	-28%	-17%	10µM*
COc1ccc(N(C(=O)c2snc(C(N)=O)c2N)C(C(=O)NC2CCCC2)c2cc(OC)ccc2OC)cc1 (stereo not drawn)	0%	-13%	?
CCC(=O)N1CCN(c2ccccc2NC(=O)c2ccc(-c3cccc([N+](=O)[O-])c3)o2)CC1	i	12%	?
Cc1csc2nc(-c3cccc(NC(=O)c4ccc(S(N)(=O)=O)cc4)c3)cn12	-4%	0%	.
COc1cccc(NC(=O)CN(C)C(=O)c2cccc(S(=O)(=O)Nc3ccccc3OC)c2)c1	-16%	-20%	-13%
COc1cc(Nc2nc3ccccc3nc2NS(=O)(=O)c2ccc([N+](=O)[O-])cc2)cc(OC)c1OC	?	-20%	22µM*
